Experimental data published in PubChem BioAssay AID1159580 (chemical genetic matrix, 2015).
Several values for one entry are separate records, joined by “and”; a condition that tells them apart may be missing. Identical values can stand only once. About 2,000 (36%) of roughly 5,500 compounds were called active. Inconclusive results (about 18%) are left out. Cut-off read from the data, not from the text of the source: active = normalized growth mostly below about 0.91 (no sharp cut-off); inconclusive = no clear call, values can overlap the other calls; inactive = mostly above about 0.92. The list shows a part of the results.

Assay: chemical genetic growth profiling, strain panel (AID 1159580);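 note: tested at 20 µM; growth read once vehicle control cultures reached saturation at 30 °C; 1 = growth at the plate median or of vehicle wells; lower values mean less growth of the strain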
Settings: S. cerevisiae deletion strains, growth OD

Measured: normalized growth

OCc1ccccc1O[C@@H]1O[C@H](CO)[C@@H](O)[C@H](O)[C@H]1O
inactive: locus YAL013W, strain DEP1, active compounds read low 0.994 | locus YAL021C, strain ccr4, active compounds read low 0.98 | locus YAL026C, strain drs2, active compounds read low 0.99 | locus YAL030W, strain snc1, active compounds read low 0.964 | locus YBL061C, strain skt5, active compounds read low 0.983 | locus YBR009C, strain hhf1, active compounds read low 0.977 | locus YBR021W, strain FUR4, active compounds read low 1.04 | locus YBR023C, strain chs3, active compounds read low 0.99 | locus YBR171W, strain sec66, active compounds read low 0.98 | locus YBR229C, strain ROT2, active compounds read low 0.95 | locus YBR231C, strain swc5, active compounds read low 0.983 | locus YBR279W, strain paf1, active compounds read low 0.983 | locus YCL011C, strain gbp2, active compounds read low 0.98 | locus YCL016C, strain dcc1, active compounds read low 0.991 | locus YCL029C, strain bik1, active compounds read low 0.994 | locus YCL069W, strain vba3, active compounds read low 1 | locus YCR088W, strain abp1, active compounds read low 0.98 | locus YDL005C, strain med2, active compounds read low 0.989 | locus YDL035C, strain GPR1, active compounds read low 1 | locus YDL040C, strain nat1, active compounds read low 0.994 | locus YDL074C, strain BRE1, active compounds read low 0.966 | locus YDL101C, strain DUN1, active compounds read low 0.976 | locus YDL134C, strain PPH21, active compounds read low 0.987 | locus YDL185W, strain tfp1, active compounds read low 0.983 | locus YDL192W, strain arf1, active compounds read low 0.994 | locus YDR001C, strain nth1, active compounds read low 0.984 | locus YDR069C, strain doa4, active compounds read low 0.987 | locus YDR101C, strain arx1, active compounds read low 0.946 | locus YDR137W, strain rgp1, active compounds read low 1.02 | locus YDR150W, strain NUM1, active compounds read low 0.98 | locus YDR159W, strain sac3, active compounds read low 0.944 | locus YDR162C, strain NBP2, active compounds read low 0.997 | locus YDR195W, strain ref2 0.962 | locus YDR297W, strain sur2, active compounds read low 1 | locus YDR318W, strain mcm21, active compounds read low 0.999 | locus YDR334W, strain swr1, active compounds read low 0.925 | locus YDR335W, strain msn5, active compounds read low 0.989 | locus YDR388W, active compounds read low 0.996 | locus YDR392W, strain spt3, active compounds read low 0.984 | locus YDR502C, strain sam2, active compounds read low 0.987 | locus YEL003W, strain gim4, active compounds read low 0.984 | locus YEL037C, strain rad23, active compounds read low 0.984 | locus YEL061C, strain CIN8 (second series), active compounds read low 0.972 | locus YEL061C, strain CIN8, active compounds read low 0.978 | locus YER015W, strain faa2, active compounds read low 0.998 | locus YER016W, strain bim1, active compounds read low 0.992 | locus YER110C, active compounds read low 0.994 | locus YER111C, strain swi4, active compounds read low 1.01 | locus YER155C, strain BEM2 (second series), active compounds read low 0.998 | locus YER155C, strain BEM2, active compounds read low 0.996 | locus YER167W, strain BCK2, active compounds read low 0.99 | locus YFR010W, strain ubp6, active compounds read low 0.998 | locus YGL078C, strain dbp3, active compounds read low 0.988 | locus YGL086W, strain mad1, active compounds read low 0.97 | locus YGL167C, strain pmr1, active compounds read low 1 | locus YGL173C, strain kem1, active compounds read low 0.995 | locus YGL227W, strain vid30, active compounds read low 0.965 | locus YGL240W, strain doc1, active compounds read low 0.996 | locus YGL248W, strain PDE1, active compounds read low 0.979 | locus YGL253W, strain hxk2, active compounds read low 0.987 | locus YGR078C, strain PAC10, active compounds read low 0.97 | locus YGR135W, strain pre9, active compounds read low 1.07 | locus YGR229C, strain SMI1, active compounds read low 1.01 | locus YGR252W, strain gcn5, active compounds read low 1.08 | locus YHR013C, strain ard1, active compounds read low 1.04 | locus YHR027C, strain rpn1, active compounds read low 0.959 | locus YHR030C, strain SLT2, active compounds read low 0.992 and 0.993 | locus YHR079C, strain IRE1 (second series), active compounds read low 0.983 | locus YHR079C, strain IRE1, active compounds read low 1.03 | locus YHR094C, strain hxt1, active compounds read low 1 | locus YHR129C, strain ARP1, active compounds read low 0.991 | locus YHR142W, strain chs7, active compounds read low 0.984 | locus YHR200W, strain rpn10, active compounds read low 0.987 | locus YIL066C, strain RNR3, active compounds read low 0.967 | locus YIL073C, strain SPO22, active compounds read low 1.02 | locus YIL125W, strain kgd1, active compounds read low 0.989 | locus YIR030C, strain dcg1, active compounds read low 0.997 | locus YJL092W, strain hpr5, active compounds read low 0.997 | locus YJL095W, strain BCK1 (second series), active compounds read low 0.987 | locus YJL095W, strain BCK1, active compounds read low 0.978 and 1.01 | locus YJL115W, strain asf1, active compounds read low 0.992 | locus YJL129C, strain trk1, active compounds read low 0.967 | locus YJL134W, strain LCB3, active compounds read low 0.991 | locus YJL154C, strain vps35, active compounds read low 0.991 | locus YJL164C, strain tpk1, active compounds read low 0.993 | locus YJL166W, strain qcr8, active compounds read low 1.01 | locus YJL168C, strain set2, active compounds read low 0.986 | locus YJL187C, strain SWE1 (second series), active compounds read low 0.952 | locus YJL187C, strain SWE1, active compounds read low 0.997 | locus YJR043C, strain POL32, active compounds read low 0.994
